Test results taken from PubChem BioAssay AID602340 (Broad Institute, 2012).
Hit rate of the full screen: of about 330,000 compounds, about 2,600 (0.79%) were called active.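 The calls were made as follows: active = mean ATP rescue above about 67%, or every replicate alone reaching that limit (limit read from the data, passing the limit was not always enough); inconclusive = no clear call, values can overlap the other calls; inactive = mean under the limit and some replicate under it.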 This excerpt belongs to a sample that is enriched for actives.

Experiment: suppressors of statin myotoxicity in C2C12 myotubes, primary screen, cell-based, single point, plate reader (AID 602340);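 also: myotubes were challenged with 10 µM simvastatin during compound exposure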
Settings: C2C12 myotubes + simvastatin, ATP luminescence, 48 h; at 7.49 µM; hits give high values; scaled: DMSO 0, geranylgeraniol control 100
For `Nc1ccc(C(=O)OCC(=O)NC2CCS(=O)(=O)C2)cc1[N+](=O)[O-]` (configuration not stated), the rescue of ATP level was -3.1% (inactive). In the case of `CCS(=O)(=O)N1CCC(C(=O)N2CCN(c3ccccc3)CC2)CC1`, the rescue of ATP level is reported as 2.16% (inactive). In the case of `COc1ccc(S(=O)(=O)Nc2ccc3cn[nH]c3c2)cc1[N+](=O)[O-]`, the rescue of ATP level is reported as 1.46% (inactive). In the case of `COc1ccc(C(=O)NC(=S)Nc2ccccc2N2CCN(S(C)(=O)=O)CC2)cc1OC`, the rescue of ATP level is reported as 103% (active). With `C[C@@H]1CCCCO[C@@H](CN(C)Cc2ccc(Cl)c(Cl)c2)[C@@H](C)CN([C@@H](C)CO)C(=O)c2cc(NS(C)(=O)=O)ccc2O1` the rescue of ATP level was -1.95% (inactive). For `Cc1nn(Cc2ccccc2Cl)c(C)c1NC(=O)Cn1nc([N+](=O)[O-])c(Cl)c1C`, the rescue of ATP level was 13.1% (inactive). For `O=C(O)C1CC=CCC1C(=O)NCCc1ccccc1` (configuration not stated), the rescue of ATP level was 104% (active). In the case of `NC(N)=Nc1nc(-c2ccccc2)c2cc(Cl)ccc2n1`, the rescue of ATP level is reported as -791% (inactive). For `CC1(C(=O)NCc2ccc3c(c2)OCO3)CCN1CCc1ccccc1` (configuration not stated), the rescue of ATP level was 34.5% (inactive). With `CCn1c(SCCC(C)C)nnc1-c1c[nH]c2ccccc12` the rescue of ATP level was -7.75% (inactive). In the case of `CNC(=O)C[C@H]1CC[C@@H]2[C@H](COc3ccc(NC(=O)C(C)C)cc3C(=O)N2C)O1`, the rescue of ATP level is reported as 5.79% (inactive). For `CCCC(O)C#Cc1cnc2c(c1)C(=O)N([C@H](C)CO)C[C@H](C)[C@H](CN(C)Cc1ccc(F)cc1)O2` (some centres not stated), the rescue of ATP level was -2.92% (inactive). With `Cc1cc(C)n2nc(SCC(=O)NC(=O)NCc3ccco3)nc2n1` the rescue of ATP level was -3.52% (inactive). With `CN1[C@@H]2c3ccc(C4=CCCCC4)c(=O)n3C[C@H]1[C@H](CO)[C@H]2C(=O)NCc1ccc(F)cc1` the rescue of ATP level was 12.7% (inactive). With `O=C(O)c1ccccc1NC(=S)NC(NC(=O)c1ccccc1[N+](=O)[O-])C(Cl)(Cl)Cl` (configuration not stated) the rescue of ATP level was 108% (active). In the case of `OCCNc1nc(Nc2ccc(Cl)c(Cl)c2)nc2ccccc12`, the rescue of ATP level is reported as -27.5% (inactive). In the case of `CCC(=O)N(C)C[C@@H]1Oc2cc(C#Cc3cccnc3)ccc2S(=O)(=O)N([C@H](C)CO)C[C@@H]1C`, the rescue of ATP level is reported as 29.4% (inactive). For `CC(=O)Nc1ccc(C(=O)CSc2nnc(Cc3ccccc3)o2)cc1`, the rescue of ATP level was 1.31% (inactive). In the case of `CCC1(CC)NC(=O)N(CC(=O)OCC(=O)c2cc(C)c(C)cc2C)C1=O`, the rescue of ATP level is reported as 8.64% (inactive). In the case of `O=C(O)CC(c1ccccc1)n1cnnn1` (configuration not stated), the rescue of ATP level is reported as 86% (active). In the case of `COc1ccc(C(=O)Nc2ccc3c(c2)OC[C@H](C)N(C(C)=O)C[C@@H](C)[C@@H](OC)CN(C)C3=O)cc1`, the rescue of ATP level is reported as -4.78% (inactive). In the case of `COCC(=O)Nc1ccc2c(c1)OC[C@H](C)NC[C@@H](C)[C@H](OC)CN(C)C2=O`, the rescue of ATP level is reported as 7.72% (inactive). In the case of `CCC1(CC)NC(=O)N(CC(=O)OCC(=O)NC(=O)c2ccccc2)C1=O`, the rescue of ATP level is reported as -1.1% (inactive). For `C/C=C/c1ccc2c(c1)O[C@@H](CN(C)C(=O)C1CCOCC1)[C@H](C)CN([C@H](C)CO)S2(=O)=O`, the rescue of ATP level was 7.79% (inactive). In the case of `COC(=O)C[C@H]1CC[C@H](NC(=O)Nc2ccc(C(F)(F)F)cc2)[C@H](CO)O1`, the rescue of ATP level is reported as -6.07% (inactive). In the case of `CCOc1ccc(Nc2nc(Cc3nnc(SCC(=O)NC4CCCC4)n3C)cs2)cc1`, the rescue of ATP level is reported as 33.9% (inactive). For `COCC(=O)Nc1ccc2c(c1)C(=O)N(C)[C@H]1CC[C@@H](CC(=O)Nc3cn(C)nc3C)O[C@@H]1CO2`, the rescue of ATP level was -1.7% (inactive). With `C[C@@H]1CCCCO[C@@H](CN(C)C(=O)NC2CCCCC2)[C@H](C)CN([C@H](C)CO)C(=O)c2cc(NC(=O)Nc3cccc4ccccc34)ccc2O1` the rescue of ATP level was -71% (inactive). For `C[C@@H]1CN([C@H](C)CO)C(=O)c2cccc(NS(=O)(=O)c3ccc(Cl)cc3)c2O[C@H]1CN(C)C(=O)NC1CCCCC1`, the rescue of ATP level was 36.6% (inactive). In the case of `Cc1cccc(C)c1N1CCN(S(=O)(=O)N2CCCCC2)CC1`, the rescue of ATP level is reported as -15% (inactive). With `O=C(C[C@@H]1CC[C@@H]2[C@H](COC[C@H](O)CN2Cc2cccc(-c3ccncc3)c2)O1)N1CCOCC1` the rescue of ATP level was 7.32% (inactive). With `CC(=O)N1CCN(c2ccccc2NC(=S)NC(=O)c2cc3ccccc3o2)CC1` the rescue of ATP level was 12.9% (inactive). With `C[C@H](CO)N1C[C@H](C)[C@@H](CN(C)Cc2ccc(Cl)c(Cl)c2)Oc2ccc(NC(=O)Cn3cnnn3)cc2CC1=O` the rescue of ATP level was 88.7% (active). With `C[C@@H]1CN([C@@H](C)CO)C(=O)Cc2cc(NC(=O)CCCCCC(=O)Nc3ccccc3N)ccc2O[C@H]1CN(C)C(=O)Nc1ccc(C(F)(F)F)cc1` the rescue of ATP level was -13.1% (inactive). In the case of `Cc1cccc2c(=O)n3c(nc12)CCCCC3`, the rescue of ATP level is reported as 66.7% (active). For `COCCn1c(CN2CCC(Cc3ccccc3)CC2)nc2c1c(=O)n(C)c(=O)n2C`, the rescue of ATP level was 70.9% (active). For `Cc1ccc(SCC(=O)NC(=O)NCc2ccco2)c(C)c1`, the rescue of ATP level was 95.8% (active). For `CCS(=O)(=O)Nc1ccc2c(c1)C(=O)N(C)[C@@H]1CC[C@H](CC(=O)N[C@H]3CCN(Cc4ccccc4)C3)O[C@@H]1CO2`, the rescue of ATP level was 10.9% (inactive). For `C[C@H](CO)N1C[C@H](C)[C@H](CN(C)C(=O)Nc2cccc3ccccc23)OCCCC[C@H](C)Oc2ccc(NC(=O)Nc3ccc4c(c3)OCO4)cc2C1=O`, the rescue of ATP level was 90.3% (active). In the case of `CO[C@@H]1CN(C)C(=O)c2cc(NC(C)=O)ccc2OC[C@H](C)N(CC2CCCCC2)C[C@@H]1C`, the rescue of ATP level is reported as -13.7% (inactive). For `O=S(=O)(c1ccccc1)N(CC(O)CN1CCCCC1)c1ccccc1` (configuration not stated), the rescue of ATP level was 152% (active). In the case of `COC(=O)c1sc(N2CCN(Cc3ccccc3)CC2)nc1N`, the rescue of ATP level is reported as 8.62% (inactive). For `CCCNC(=O)[C@@H]1[C@@H](CO)[C@@H]2Cn3c(ccc(-c4ccccc4F)c3=O)[C@H]1N2CC1CC1`, the rescue of ATP level was -5.23% (inactive). In the case of `O=C(C[C@@H]1C[C@H]2c3cc(NC(=O)Nc4ccccc4F)ccc3O[C@H]2[C@@H](CO)O1)NCc1ccncc1`, the rescue of ATP level is reported as 2.48% (inactive). With `O=C(CSc1ncn[nH]1)N/N=C/c1ccc(F)cc1` the rescue of ATP level was 2.49% (inactive). With `COCC(=O)N[C@H]1C=C[C@H](CC(=O)N2CCCCC2)O[C@H]1CO` the rescue of ATP level was 6.62% (inactive). For `Cc1nn(C)c(Oc2ccccc2)c1CCNS(=O)(=O)c1ccc(F)cc1`, the rescue of ATP level was 8.55% (inactive). For `COc1ccc(-n2nnnc2CNC(=O)c2ccc3ccccc3c2)cc1`, the rescue of ATP level was -15.7% (inactive). With `Cc1ccc(C2(c3ccc(C)cc3)NC(=O)N(Cc3c(C)noc3C)C2=O)cc1` the rescue of ATP level was 195% (active). In the case of `O=C(C1CCCN(S(=O)(=O)c2ccccc2)C1)N1CCN(c2ccc(F)cc2)CC1` (configuration not stated), the rescue of ATP level is reported as -8.18% (inactive). In the case of `CCOC(=O)c1c(NC(=O)CSc2nnc(C)c(=O)[nH]2)sc2c1CCC2`, the rescue of ATP level is reported as 131% (active). With `CC=CCn1c(SCCCc2ccccc2)nc2c1c(=O)[nH]c(=O)n2C` the rescue of ATP level was 1.54% (inactive). With `CNC(=O)C[C@H]1CC[C@H]2[C@H](COc3ccc(NC(=O)c4cc(C)on4)cc3C(=O)N2C)O1` the rescue of ATP level was 7.63% (inactive). In the case of `O=C(Cc1ccc(-n2c(=O)c3sccc3n(Cc3ccc(F)cc3)c2=O)cc1)NCc1ccco1`, the rescue of ATP level is reported as -0.81% (inactive). With `Cc1ccc2nc(SCC(=O)NC3CCCC3)[nH]c2c1` the rescue of ATP level was -36.1% (inactive). In the case of `O=C(N[C@@H]1CC[C@H](CCn2cc(-c3ccccn3)nn2)O[C@@H]1CO)c1ccccc1`, the rescue of ATP level is reported as 0.826% (inactive). With `CCc1ccc(N2CC(C(=O)Nc3ccc(S(=O)(=O)Nc4nccs4)cc3)CC2=O)cc1` (configuration not stated) the rescue of ATP level was 2.04% (inactive). For `O=C(/C=C/c1ccco1)Nc1ccc(Oc2ccccc2)cc1`, the rescue of ATP level was -25.3% (inactive). With `O=C(Nc1nnc(Cc2ccc(Cl)cc2)s1)c1cccnc1` the rescue of ATP level was 0.36% (inactive). For `CCn1nnnc1SCC(=O)c1ccc(C)cc1C`, the rescue of ATP level was 122% (active). In the case of `CO[C@H]1CN(C)C(=O)c2cc(NC(=O)C3CCOCC3)ccc2OC[C@@H](C)N(Cc2cccnc2)C[C@@H]1C`, the rescue of ATP level is reported as 11.4% (inactive). With `Cc1ccc(S(=O)(=O)NCCC(=O)Nc2ccc(C)c(Cl)c2)cc1C` the rescue of ATP level was 1.52% (inactive). In the case of `COc1ccc2[nH]c(=O)c(CN(Cc3cccnc3)S(=O)(=O)c3ccccc3F)cc2c1`, the rescue of ATP level is reported as -38.6% (inactive). For `CC(=O)c1c(C)n(-c2ccc(C)cc2)c2ccc(O)cc12`, the rescue of ATP level was -0.235% (inactive). With `CCCNC(=O)N[C@@H]1CC[C@@H](CCn2cc(C3CC3)nn2)O[C@@H]1CO` the rescue of ATP level was 4.61% (inactive). For `C[C@H]1CN([C@@H](C)CO)S(=O)(=O)c2ccc(C#CC3CCCC3)cc2O[C@@H]1CN(C)C(=O)c1cccc(F)c1`, the rescue of ATP level was -41% (inactive). For `COc1ccccc1C(=O)NC(=S)Nc1ccccc1N1CCCCC1`, the rescue of ATP level was 0.351% (inactive). For `COc1cccc(C(O)c2nc(-c3ccc(C)c(C)c3)cs2)c1` (configuration not stated), the rescue of ATP level was 8.62% (inactive). With `Cc1cccc(N(CC(O)CN(C)C)S(=O)(=O)c2ccccc2)c1` (configuration not stated) the rescue of ATP level was -10.1% (inactive). With `CCC(CC)c1nnc(NC(=O)C2CCN(C(=O)c3ccco3)CC2)s1` the rescue of ATP level was -3.16% (inactive). In the case of `COc1cccc(C(=O)n2ccc(-c3cccs3)n2)c1`, the rescue of ATP level is reported as 132% (active). For `COc1ccccc1CNC(=O)COC(=O)c1sc(C)nc1C`, the rescue of ATP level was -4.29% (inactive). With `CCCCCC(=O)Nc1ccc(S(=O)(=O)Nc2ccc(Cl)nn2)cc1` the rescue of ATP level was -2.2% (inactive). In the case of `CCCC(=O)Nc1ccc2c(c1)C(=O)N(C)C[C@@H](OC)[C@@H](C)CN(Cc1cncnc1)[C@@H](C)CO2`, the rescue of ATP level is reported as -0.178% (inactive). In the case of `O=C(NCC[C@@H]1CC[C@H](NC(=O)Nc2cc(F)ccc2F)[C@@H](CO)O1)Nc1ccc(Cl)cc1`, the rescue of ATP level is reported as 2.28% (inactive). With `Cc1ccc(-c2csc(NC3OC(=O)c4ccccc43)n2)cc1` (configuration not stated) the rescue of ATP level was -7.28% (inactive). For `Cc1ccccc1S(=O)(=O)Nc1ccc2c(c1)C(=O)N(C)[C@H]1CC[C@@H](CC(=O)O)O[C@H]1CO2`, the rescue of ATP level was 10.2% (inactive).
